Laboratory results from PubChem BioAssay (NCI).
This is part of a sample that, as a whole, favours compounds with a hit. Of some 83,000 tested, about 20% had one in any assay.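 Cell lines were cultured in 96-well plates, exposed to a single compound concentration, and assessed for percent growth 48 hours later.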 Values without a mark were called inactive. The source made the active and inactive calls. Rule for the calls: active = growth percent below 10; inactive = the rest.

Tests used:
Experiment in all cases: NCI-60 one-dose screen, 48 h (100 = growth as untreated, 0 = no growth, -100 = all killed)
DU-145 prostate = conditions: 10 µM unless noted
K-562 leukemia = conditions: 10 µM unless noted
MALME-3M melanoma = conditions: 10 µM unless noted
MDA-MB-231 breast = conditions: 10 µM unless noted
RXF 393 renal = conditions: 10 µM unless noted
SF-268 CNS = conditions: 10 µM unless noted
SF-295 CNS = conditions: 10 µM unless noted
SF-539 CNS = conditions: 10 µM unless noted
UACC-257 melanoma = conditions: 10 µM unless noted
M14 melanoma = conditions: 10 µM unless noted
HCT-15 colon = conditions: 10 µM unless noted
SNB-75 CNS = conditions: 10 µM unless noted
SNB-19 CNS = conditions: 10 µM unless noted
U251 CNS = conditions: 10 µM unless noted
PC-3 prostate = conditions: 10 µM unless noted
SK-MEL-5 melanoma = conditions: 10 µM unless noted
UACC-62 melanoma = conditions: 10 µM unless noted
LOX IMVI melanoma = conditions: 10 µM
SK-MEL-28 melanoma = conditions: 10 µM unless noted
HT29 colon = conditions: 10 µM unless noted

SMILES | growth (DU-145 prostate) [%] | growth (K-562 leukemia) [%] | growth (MALME-3M melanoma) | growth (MDA-MB-231 breast) [%] | growth (RXF 393 renal) [%] | growth (SF-268 CNS) [%] | growth (SF-295 CNS) | growth (SF-539 CNS) [%] | growth (UACC-257 melanoma) [%] | growth (M14 melanoma) [%] | growth (HCT-15 colon) [%] | growth (SNB-75 CNS) [%] | growth (SNB-19 CNS) [%] | growth (U251 CNS) [%] | growth (PC-3 prostate) [%] | growth (SK-MEL-5 melanoma) [%] | growth (UACC-62 melanoma) [%] | growth (LOX IMVI melanoma) | growth (SK-MEL-28 melanoma) [%] | growth (HT29 colon) [%]
NC(=O)N1CCOCC1 | 123 | 96.6 | 111% | 128 | 117 | 109 | 115% | 117 | 119 | 108 | 106 | 66 | 101 | 107 | 87.1 | 105 | 104 | 107% | 106 | –
Cc1ccc(C)c(CN(C)C)c1O | 108 | 119 | 94.8% | 109 | 107 | 104 | 97.8% | 96.5 | 105 | 105 | 121 | 84.2 | 122 | 99.6 | 102 | 107 | 117 | 98.9% | 102 | –
CCOC(=O)CO | 120 | 97.4 | 87% | 109 | 93.7 | 115 | 103% | 119 | 102 | 104 | 115 | 94.1 | 105 | 110 | – | 107 | 103 | 107% | 114 | –
Oc1cc2ccccc2c(-c2c(O)c(O)cc3ccccc23)c1O | 47.3 | 43.8 | 75.4% | 75.1 | 72.7 | 37.9 | -48% (active) | 21.4 | 56.1 | 25 | 28.2 | 41.5 | 41.5 | 33.9 | – | 33.4 | 27.9 | 14.5% | 53.2 | –
CC(C)OCC(CCl)OC(=O)Nc1ccccc1 (centres undefined) | 106 | 103 | 92.7% | 94.8 | 113 | 101 | 108% | 98.1 | 102 | – | 108 | 92.2 | 105 | 97.2 | – | 101 | 101 | 97% | 111 | 102
Nc1ccc(F)c(Cl)c1F | 111 | 100 | 107% | 101 | 97.1 | 106 | 107% | 103 | 118 | – | 111 | 89.3 | 110 | 116 | 84.1 | – | 103 | 95.3% | 109 | 108
CC(=O)c1cc(O)ccc1O | 114 | 91.7 | 111% | 96.6 | 88.8 | 109 | 104% | 92.5 | 104 | – | 107 | 103 | 97.9 | 104 | 98.3 | 113 | 96.6 | 98.9% | 109 | 104
CCOC(=O)CNC | 116 | 96.8 | 114% | 97.8 | 108 | 115 | 96.7% | 99.7 | 81.7 | – | 99.1 | 83.4 | 100 | 89.4 | 93.9 | 101 | 94.8 | 95.6% | 105 | 117
CC1CC(C)S(=O)(=O)C1 (centres undefined) | 104 | 92.4 | 110% | 115 | 115 | 111 | 105% | 104 | 95.7 | 111 | 103 | 94.6 | 108 | 88.5 | 104 | 101 | 92.9 | 103% | 111 | –
COc1cc(OC)c2cc(C(=O)c3ccc(C#N)cc3)c(=O)oc2c1 | 102 | 85.1 | 95.7% | 79.3 | 109 | 88.1 | 97.2% | 82.5 | 102 | – | 105 | 85.5 | 88.5 | 105 | 107 | 97.6 | 91.8 | – | 99.5 | 104
FC(F)(F)c1cc(NC2=NCCN=C(Nc3cc(C(F)(F)F)cc(C(F)(F)F)c3)SS2)cc(C(F)(F)F)c1 | 66.6 | 28.8 | 37% | 73.2 | 77.6 | 74.2 | 52.6% | 81.3 | 64.4 | – | 37.8 | 71.5 | 56.5 | 23.3 | 17.1 | 50.2 | 35.6 | 50.5% | 74.7 | 49
O=C(CCl)Nc1ccccc1SCc1cc(Cl)cc2c1OCOC2 | 101 | 32.1 | -69.1% (active) | 88.6 | 77.1 | 93.8 | 94% | 93.5 | 101 | 69.8 | 88.5 | 73.9 | 99.5 | 88.9 | 82.2 | 63.3 | 81.2 | -76% (active) | 94 | –
CCCCCCCCNC(=O)C(C)C | 105 | 108 | 106% | 109 | 93 | 104 | 100% | 96.9 | 108 | – | 106 | 91.2 | 101 | 101 | 94.9 | 103 | 96 | 98% | 101 | 95.5
O=C(O)Cc1cccc2ccccc12 | 115 | 96.4 | 116% | 123 | 117 | 109 | 110% | 108 | 90.4 | – | 102 | 82.2 | 116 | 95.1 | 106 | 118 | 110 | 97% | 121 | 105
COc1cc(-c2ccc(NC(=O)CC(C)=O)c(OC)c2)ccc1NC(=O)CC(C)=O | 111 | 98 | 97.3% | 101 | 113 | 107 | 101% | 97.6 | 89.3 | – | 96.7 | 82.2 | 101 | 89.6 | 95.1 | 98.1 | 102 | 96.7% | 111 | 107
O=[n+]1ccn([O-])c2ccccc21 | 105 | 109 | 98.3% | 94.6 | 89.5 | 95.8 | 107% | 99.1 | 133 | 96.7 | 110 | 92 | 102 | 100 | – | 93.2 | – | 97.4% | 108 | –
COC(=O)C1(CC(C)=O)NC(=S)NC(=O)C1C#N (centres undefined) | 125 | 104 | 103% | 104 | 107 | 117 | 96.8% | 103 | 118 | 110 | 106 | 112 | 98.4 | 109 | 119 | 100 | 103 | – | 118 | –
COc1cccc2c1Cc1ccccc1-2 | 106 | 94.4 | 117% | 93.6 | 97.9 | 99.8 | 103% | 107 | 102 | – | 114 | 110 | 94.4 | 103 | 91.1 | 100 | 99.3 | 80.3% | 115 | 100
